The values below come from PubChem BioAssay AID1347413 (National Center for Advancing Translational Sciences (NCATS), 2020).

This experiment in a line: qHTS to identify inhibitors of the type 1 interferon - major histocompatibility complex class I in skeletal muscle: tertiary screen by RT-qPCR, retest select compounds. The following applies: C25cl48 myoblasts, IFN-beta, HLA-B RT-qPCR, 24 h. The text has this:
Assay Submitter (PI): Travis B. Kinder Ph.D. & James Inglese Ph.D. Assay Development and Screening Technology Laboratory (ADST) National Center for Advancing Translational Sciences (NCATS), Rockville, MD National Institute of Health (NIH), Bethesda, Maryland Idiopathic inflammatory myopathies, collectively referred to as myositis, are a group of rare autoimmune diseases characterized by skeletal muscle inflammation, weakness, and usually accompanied by systemic pathologies of the skin, lungs, or vasculature. Current immunosuppressive therapies and glucocorticoids are often not curative and are accompanied by harsh side effects, especially in children with juvenile myositis. We initiated a drug repurposing and development program to identify more targeted, less toxic therapeutics to treat myositis. Although its cause is not known, muscle from a subset of patients have an abundance of the inflammatory type 1 interferon (IFN) and a down-stream product major histocompatibility complex class I (MHC class I), which are both thought to contribute to damage and weakness. We conducted quantitative high throughput screening (qHTS) on 6,576 compounds (4,679 unique) through a series of cell-based assays to identify those that inhibit the IFN-stimulated expression of MHC class I in muscle precursor cells (myoblasts). […]
(In general: In qHTS, concentration-response curves come from the screen itself.)

Calls of active or inactive are those of the source. Calls follow the shape of the dose curve; as a rule, active = well fitted curve in the direction sought with a large enough effect; inactive = no such curve, though single readings can be large or run the other way.

As for `CC(C)[C@]12O[C@H]1[C@@H]1O[C@@]13[C@@]1(C)CCC4=C(COC4=O)[C@@H]1C[C@@H]1O[C@@]13C2=O`, the Potency was 654 nM (active).
